# Results filed as inconclusive are left out. A number with no mark means an inactive call. Activity calls are given as the source filed them. Calls come from the whole dose curve; as a rule, active = well fitted inhibition curve with a large enough effect; inconclusive = small, poorly fitted or top-dose-only effect; inactive = flat fitted curve, though single readings scatter.
# What was measured:
# [1] = Drug repurposing screens with cells derived from glioblastoma tumor samples (AID 1345199); settings: GBM patient neurospheres viability, ATP luminescence, 48 h; note: nearly all actives have a fitted effect of over 40% in size
# Method in brief: (§1)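 Four patient lines of CD133+ GBM neurospheres were screened at several concentrations; hits were retested in those lines plus three slower-growing GBM lines, using 48-hour treatment and ATP-based viability.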
# astro = control astrocytes; assay: as above; settings: viability, ATP luminescence, 48 h; series mostly up to 45.9 µM
# Method in brief: as §1
# [2] = at 45.9 µM (top of the series), tumour line B
# [3] = at 45.9 µM (top of the series), tumour line D
# [4] = at 46.1 µM (top of the series), tumour line C
# [5] = at 46 µM (top of the series), tumour line A
# [6] = at 20 µM (top of the series), tumour line C
# [7] = at 21.2 µM (top of the series), tumour line B
# [8] = at 21.2 µM (top of the series), tumour line D
# % is set by controls: 0 for no effect and ±100 for the full control effect; potency is the fitted concentration of half-maximal effect.
smiles,measurement,setting,value
CC/C=C\C/C=C\C/C=C\C/C=C\C/C=C\CCCC(=O)O,"activity, negative = cell killing",[1]; [2],-9.54%
same,"activity, negative = cell killing",[1]; [3],-0.692%
same,"activity, negative = cell killing",[1]; [4],-8.93%
same,Potency,astro,inactive
C[C@@H]1C[C@H]2[C@@H]3CCC4=CC(=O)C=C[C@]4(C)[C@@]3(F)[C@@H](O)C[C@]2(C)[C@@]1(O)C(=O)COC(=O)c1cccc(S(=O)(=O)O)c1,"activity, negative = cell killing",[1]; [2],-14.3%
same,"activity, negative = cell killing",[1]; [3],-16.1%
same,"activity, negative = cell killing",[1]; [5],-5.39%
same,Potency,astro,inactive
CC12CCC(C[N+](C)(CCC[N+](C)(C)C)C1)C2(C)C (stereo unspecified),"activity, negative = cell killing",[1]; [2],-11.8%
same,"activity, negative = cell killing",[1]; [3],-25.7%
same,"activity, negative = cell killing",[1]; [4],21.9%
same,Potency,astro,inactive
C#C[C@]1(O)CC[C@H]2[C@@H]3CCC4=C(CCC(=O)C4)[C@H]3CC[C@@]21C,"activity, negative = cell killing",[1]; [6],-4.47%
same,"activity, negative = cell killing",[1]; [7],-8.06%
same,"activity, negative = cell killing",[1]; [8],-3.97%
same,Potency,astro,inactive
CN1CCN(C(c2ccccc2)c2ccc(Cl)cc2)CC1 (stereo unspecified),"activity, negative = cell killing",[1]; [6],3.89%
same,"activity, negative = cell killing",[1]; [7],-16.8%
same,Potency,[1]; tumour line A,11.2 µM (active)
same,Potency,astro,inactive
CC(C)C1=CC2=CC[C@@H]3[C@](C)(CCC[C@@]3(C)C(=O)O)[C@H]2CC1,"activity, negative = cell killing",[1]; [2],-3.87%
same,"activity, negative = cell killing",[1]; [3],2.46%
same,"activity, negative = cell killing",[1]; [4],-9.17%
same,Potency,astro,inactive
CCCCCCCCCCCCCCCCCC(=O)OCC(C)O (stereo unspecified),"activity, negative = cell killing",[1]; [2],-18.7%
same,"activity, negative = cell killing",[1]; [3],-0.865%
same,"activity, negative = cell killing",[1]; [5],-14.9%
same,Potency,astro,inactive
Cc1ncc(COP(=O)(O)O)c(CN)c1O,"activity, negative = cell killing",[1]; [2],-10.4%
same,"activity, negative = cell killing",[1]; [3],-17.3%
same,"activity, negative = cell killing",[1]; [4],-23.4%
same,Potency,astro,inactive
O=C1N=C2SCCN2C(=O)C1Cc1ccc(Cl)cc1 (stereo unspecified),"activity, negative = cell killing",[1]; [2],-17.4%
same,"activity, negative = cell killing",[1]; [3],-11.7%
same,"activity, negative = cell killing",[1]; [4],-2.54%
same,Potency,astro,inactive
CC(C)=CCC/C(C)=C/C=C/C(C)=C/C=C/C(C)=C/C=C/C=C(C)/C=C/C=C(C)/C=C/C=C(\C)CCC=C(C)C,"activity, negative = cell killing",[1]; [2],-10.4%
same,"activity, negative = cell killing",[1]; [3],-12.4%
same,"activity, negative = cell killing",[1]; [4],14.8%
same,Potency,astro,inactive
O=C(OC[C@H]1O[C@](O)(COC(=O)c2cccnc2)[C@@H](OC(=O)c2cccnc2)[C@@H]1OC(=O)c1cccnc1)c1cccnc1,"activity, negative = cell killing",[1]; [2],-19%
same,"activity, negative = cell killing",[1]; [3],-0.117%
same,"activity, negative = cell killing",[1]; [4],-25.9%
same,Potency,astro,inactive
CCN(CC)CCOc1ccccc1OC,"activity, negative = cell killing",[1]; [2],5.43%
same,"activity, negative = cell killing",[1]; [3],-13.8%
same,"activity, negative = cell killing",[1]; [4],-28.2%
same,Potency,astro,inactive
C=CC[N+]1([C@H]2C[C@H]3[C@@H]4CC[C@H]5C[C@H](O)[C@@H](N6CCOCC6)C[C@]5(C)[C@H]4CC[C@]3(C)[C@H]2OC(C)=O)CCCC1,"activity, negative = cell killing",[1]; [2],-3.03%
same,"activity, negative = cell killing",[1]; [3],-12.4%
same,"activity, negative = cell killing",[1]; [4],-21.7%
same,Potency,astro,inactive
CC(C)(C)C(=O)OCC(=O)[C@H]1CC[C@H]2[C@@H]3CCC4=CC(=O)CC[C@]4(C)[C@H]3CC[C@]12C,"activity, negative = cell killing",[1]; [2],-7.01%
same,"activity, negative = cell killing",[1]; [3],-7.34%
same,"activity, negative = cell killing",[1]; [4],0.589%
same,Potency,astro,inactive
Oc1ccc(Cl)c2c1CCC2,"activity, negative = cell killing",[1]; [2],-12.8%
same,"activity, negative = cell killing",[1]; [3],-3.41%
same,"activity, negative = cell killing",[1]; [4],-12.7%
same,Potency,astro,inactive
Cn1nnnc1SCC1=C(C(=O)O)N2C(=O)[C@@H](NC(=O)[C@H](O)c3ccccc3)[C@H]2SC1,"activity, negative = cell killing",[1]; [6],-9.7%
same,"activity, negative = cell killing",[1]; [7],-12.5%
same,"activity, negative = cell killing",[1]; [8],-10.9%
same,Potency,astro,inactive
CN[C@@H]1[C@@H](O)[C@@H](O[C@@H]2[C@@H](O)[C@H](OC3OC(CN)=CCC3N)[C@@H](N)C[C@H]2N)OC[C@]1(C)O (stereo partly specified),"activity, negative = cell killing",[1]; [6],5.74%
same,"activity, negative = cell killing",[1]; [7],-6.65%
same,"activity, negative = cell killing","[1]; at 21.3 µM (top of the series), tumour line A",-25.4%
same,Potency,astro,inactive
CNC(=O)OCc1cccc(COC(=O)NC)n1,"activity, negative = cell killing",[1]; [2],-20.8%
same,"activity, negative = cell killing",[1]; [3],4.88%
same,"activity, negative = cell killing",[1]; [5],-25.4%
same,Potency,astro,inactive
COc1ccc(-c2noc(CC(=O)O)c2-c2ccc(OC)cc2)cc1,"activity, negative = cell killing",[1]; [2],-13.4%
same,"activity, negative = cell killing",[1]; [3],-6.66%
same,"activity, negative = cell killing",[1]; [4],-18%
same,Potency,astro,inactive
CC[C@H]1NC(=O)[C@@H](NC(=O)c2ncccc2O)[C@@H](C)OC(=O)[C@H](c2ccccc2)NC(=O)[C@@H]2CC(=O)CCN2C(=O)[C@H](Cc2ccccc2)N(C)C(=O)[C@@H]2CCCN2C1=O,"activity, negative = cell killing",[1]; [2],-1.4%
same,"activity, negative = cell killing",[1]; [3],17.7%
same,"activity, negative = cell killing",[1]; [4],-11%
same,Potency,astro,inactive
CS(=O)(=O)c1ccc([C@@H](O)[C@@H](COC(=O)CN)NC(=O)C(Cl)Cl)cc1,"activity, negative = cell killing",[1]; [2],-20.1%
same,"activity, negative = cell killing",[1]; [4],-21.6%
same,Potency,astro,inactive
CC(C)C[C@@H](NC(=O)[C@@H](O)[C@H](N)Cc1ccccc1)C(=O)O,"activity, negative = cell killing",[1]; [2],-12.5%
same,"activity, negative = cell killing",[1]; [3],-2.21%
same,"activity, negative = cell killing",[1]; [4],-22.2%
same,Potency,astro,inactive
C=CC[N@@+]12CC[C@@]34c5ccccc5N5/C=C6/[C@H]7C[C@H]8[C@@]9(CC[N@@+]8(CC=C)C/C7=C/CO)c7ccccc7N(/C=C(/[C@@H](C[C@@H]31)/C(=C\CO)C2)[C@H]54)[C@@H]69,"activity, negative = cell killing",[1]; [6],-3.52%
same,"activity, negative = cell killing",[1]; [7],-8.94%
same,"activity, negative = cell killing",[1]; [8],3.96%
same,Potency,astro,inactive

# From PubChem BioAssay (NCATS)
